About 83,000 compounds went through this panel and 20% of them were active in at least one assay; those are over-represented in the sample as a whole.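 Negative percent growth values reflect cell death: -40 means 40% of the cells present at the start died, and -100 means all died.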 Values without a mark were called inactive. The source made the active and inactive calls. How the source made its calls: active means growth percent below 10; inactive means the rest.
system: BT-549 breast; assay: NCI-60 one-dose screen, 48 h (100 = growth as untreated, 0 = no growth, -100 = all killed); conditions: 10 µM unless noted

Row | SMILES | growth
1 | Cc1nn(-c2ccccc2)c(-n2ccnc2)c1/C=N/Nc1nc(-c2ccc(F)cc2)cs1 | 75.3%
2 | O=C(Nc1ccc(Br)cc1F)c1cc(Br)ccc1O | -6.02% (active)
3 | O=C(/C=C/c1sc(Cl)nc1Cl)c1ccccc1 | 107%
4 | CCCCCCCCCCCCCCCCCC1OCC(COC(=O)O[C@]2(CC)C(=O)OCc3c2cc2n(c3=O)Cc3cc4ccccc4nc3-2)O1 (stereo partly specified) | 80%
5 | COc1cc2cc(Oc3ccc(NC(=O)Nc4ccc(F)c(C(F)(F)F)c4)cc3)c(C)nc2cc1OCCN1CCOCC1 | 40.3%
6 | CCOC(=O)c1nc(Nc2ccc(C(C)=O)cc2)sc1C | 106%
7 | COc1ccc(C2CC(c3ccc(Nc4nc(Nc5ccc(F)cc5)nc(Nc5ccc(Cl)cc5)n4)cc3)=NN2C(C)=O)cc1 (stereo unspecified) | 143%
8 | CCN(CC)CCNc1nc2ccccc2c2c(=O)c3cc(Cl)ccc3sc12 | 94%
9 | Cc1ccc(C2CC(c3ccc(Nc4ccnc5cc(Cl)ccc45)cc3)=NN2C=O)cc1 (stereo unspecified) | 56.8%
10 | N/C(=N\c1nc2ccccc2s1)NC(=O)Nc1cccc2ccccc12 | 71.6%
11 | O=C(Cc1ccc(F)c(Cl)c1)Nc1cc(C2(C(F)(F)F)CC2)nn1Cc1ccccc1 | 77.7%
12 | O=C1CCC(C(=O)NCCNCCNC(=O)C2CCC(=O)N2)N1 (stereo unspecified) | 81.3%
13 | C=CCNc1ccc2c3c(cccc13)C(=O)N(N1C(=O)c3cccc4cccc(c34)C1=O)C2=O | 105%
14 | NCCCNc1nc2ccccc2c2c(=O)c3cccc(F)c3sc12 | 91.2%
15 | Cc1ccc2sc3c(NCCN)nc4ccccc4c3c(=O)c2c1 | 88.1%
16 | CCCCN(C)N=Nc1ccc(C(N)=O)cc1 | 112%
17 | O=C(N/N=C/[C@@H](O)[C@H](O)[C@H](O)CO)c1ccc(NC(=O)c2cccnc2)cc1 | 99%
18 | CC(=O)CC(c1cccs1)c1c(-c2ccccc2)[nH]c2ccccc12 (stereo unspecified) | 105%
19 | Cc1oc2nc[nH]c(=O)c2c1C(=O)/C=C/c1ccc(Br)cc1 | 2.55% (active)

Row | SMILES | growth
20 | C=C1C(=O)O[C@H]2[C@H]1CC/C(COC(=O)CSCC(=O)OC/C1=C/CC[C@@]3(C)O[C@H]3[C@H]3OC(=O)C(=C)[C@@H]3CC1)=C\CC[C@@]1(C)O[C@@H]21 | -1.44% (active)
21 | N#Cc1c(-c2ccc(Cl)cc2)nc(NCCO)[nH]c1=O | 102%
22 | Cc1cc(-c2cc(C)c(N)cc2C)c(C)cc1N | 92.3%
23 | CCCCCCCCCCCCCCCCCCOc1ccccc1CC(=O)OCC[N+](CC)(CC)CC | 76.3%
24 | FC(F)(F)c1cc(Nc2ccc3c(OCCCN4CCOCC4)cccc3n2)ccc1Cl | 62.1%
25 | COc1cc2cc(Oc3ccc(NC(=O)Nc4cccc(C(F)(F)F)c4)cc3)c(C)nc2cc1OCCN1CCOCC1 | 70.8%
26 | Cc1nc(NC(=O)COc2ccc(/C=C3\Cc4ccc(Cl)cc4C3=O)cc2)sc1C | 328%
27 | CCc1nnc(NC(=O)c2nnn(-c3ccccc3)c2-c2ccco2)s1 | 102%
28 | COc1cc(C(=O)c2cc(C)c3[nH]c4ccc(C)cc4c3c2C)cc(OC)c1OC | 14.5%
29 | O=c1c2cc(F)ccc2sc2c(NCCN3CCOCC3)nc3ccccc3c12 | 82.3%
30 | CC(=O)OC[C@H]1OC(Sc2sc(C(=O)c3ccc(Br)cc3)c(N)c2-c2nc3ccccc3s2)[C@H](OC(C)=O)[C@@H](OC(C)=O)[C@H]1OC(C)=O (stereo partly specified) | 90.2%
31 | C[N+]1=C(/C=C/c2ccc(O)c3ncccc23)C(C)(C)c2ccccc21 | 81.2%
32 | CC(C)c1cc(C(C)C)c(S(=O)(=O)Oc2ccc(NC(=O)c3ccc(Cl)cc3)cc2)c(C(C)C)c1 | 20.4%
33 | CCOc1c(B(O)O)cccc1-c1nc2ccc3[nH]ncc3c2c2c1CCCC2 | 25.1%
34 | CC1=C([Se]CC(OC(=O)[C@@H](CSSC(C)(C)C)NC(=O)OC(C)(C)C)C(=O)NC(C)(C)C)C(=O)c2ccccc2C1=O (stereo partly specified) | -97.8% (active)
35 | CNC(=O)c1[nH]cc(-c2ccccc2)c1-c1cc(OC)c2c(c1OC)OCO2 | 95.6%
36 | C=C(C)C1CCC2(C)OC2C1 (stereo unspecified) | 99.3%
37 | CSc1ncccc1C(=O)OCC(=O)Nc1oc(C)c2c(C)n[nH]c(=O)c12 | 99.1%
38 | Oc1ccc(CCl)c2cccnc12 | 66.7%

system: MDA-MB-435 melanoma; assay: as above; conditions: 10 µM unless noted

Row | SMILES | growth
39 | Cc1nn(-c2ccccc2)c(-n2ccnc2)c1/C=N/Nc1nc(-c2ccc(F)cc2)cs1 | 85.2%
40 | O=C(Nc1ccc(Br)cc1F)c1cc(Br)ccc1O | 3.11% (active)
41 | O=C(/C=C/c1sc(Cl)nc1Cl)c1ccccc1 | 99.4%
42 | CCCCCCCCCCCCCCCCCC1OCC(COC(=O)O[C@]2(CC)C(=O)OCc3c2cc2n(c3=O)Cc3cc4ccccc4nc3-2)O1 (stereo partly specified) | 92.6%
43 | COc1cc2cc(Oc3ccc(NC(=O)Nc4ccc(F)c(C(F)(F)F)c4)cc3)c(C)nc2cc1OCCN1CCOCC1 | 16.5%
44 | CCOC(=O)c1nc(Nc2ccc(C(C)=O)cc2)sc1C | 100%
45 | COc1ccc(C2CC(c3ccc(Nc4nc(Nc5ccc(F)cc5)nc(Nc5ccc(Cl)cc5)n4)cc3)=NN2C(C)=O)cc1 (stereo unspecified) | 97.1%
46 | CCN(CC)CCNc1nc2ccccc2c2c(=O)c3cc(Cl)ccc3sc12 | 15.6%
47 | Cc1ccc(C2CC(c3ccc(Nc4ccnc5cc(Cl)ccc45)cc3)=NN2C=O)cc1 (stereo unspecified) | 16.3%
48 | N/C(=N\c1nc2ccccc2s1)NC(=O)Nc1cccc2ccccc12 | -27.7% (active)
49 | O=C(Cc1ccc(F)c(Cl)c1)Nc1cc(C2(C(F)(F)F)CC2)nn1Cc1ccccc1 | 87.8%
50 | O=C1CCC(C(=O)NCCNCCNC(=O)C2CCC(=O)N2)N1 (stereo unspecified) | 104%
51 | C=CCNc1ccc2c3c(cccc13)C(=O)N(N1C(=O)c3cccc4cccc(c34)C1=O)C2=O | 101%
52 | NCCCNc1nc2ccccc2c2c(=O)c3cccc(F)c3sc12 | 16.5%
53 | Cc1ccc2sc3c(NCCN)nc4ccccc4c3c(=O)c2c1 | 46.2%
54 | CCCCN(C)N=Nc1ccc(C(N)=O)cc1 | 84.5%
55 | O=C(N/N=C/[C@@H](O)[C@H](O)[C@H](O)CO)c1ccc(NC(=O)c2cccnc2)cc1 | 104%
56 | CC(=O)CC(c1cccs1)c1c(-c2ccccc2)[nH]c2ccccc12 (stereo unspecified) | 98%
57 | Cc1oc2nc[nH]c(=O)c2c1C(=O)/C=C/c1ccc(Br)cc1 | 19.8%

Row | SMILES | growth
58 | C=C1C(=O)O[C@H]2[C@H]1CC/C(COC(=O)CSCC(=O)OC/C1=C/CC[C@@]3(C)O[C@H]3[C@H]3OC(=O)C(=C)[C@@H]3CC1)=C\CC[C@@]1(C)O[C@@H]21 | 26.8%
59 | N#Cc1c(-c2ccc(Cl)cc2)nc(NCCO)[nH]c1=O | 106%
60 | Cc1cc(-c2cc(C)c(N)cc2C)c(C)cc1N | 6.88% (active)
61 | CCCCCCCCCCCCCCCCCCOc1ccccc1CC(=O)OCC[N+](CC)(CC)CC | 11%
62 | FC(F)(F)c1cc(Nc2ccc3c(OCCCN4CCOCC4)cccc3n2)ccc1Cl | 62.7%
63 | COc1cc2cc(Oc3ccc(NC(=O)Nc4cccc(C(F)(F)F)c4)cc3)c(C)nc2cc1OCCN1CCOCC1 | 30.4%
64 | Cc1nc(NC(=O)COc2ccc(/C=C3\Cc4ccc(Cl)cc4C3=O)cc2)sc1C | 96.8%
65 | CCc1nnc(NC(=O)c2nnn(-c3ccccc3)c2-c2ccco2)s1 | 97.1%
66 | COc1cc(C(=O)c2cc(C)c3[nH]c4ccc(C)cc4c3c2C)cc(OC)c1OC | 17.5%
67 | O=c1c2cc(F)ccc2sc2c(NCCN3CCOCC3)nc3ccccc3c12 | 61.2%
68 | CC(=O)OC[C@H]1OC(Sc2sc(C(=O)c3ccc(Br)cc3)c(N)c2-c2nc3ccccc3s2)[C@H](OC(C)=O)[C@@H](OC(C)=O)[C@H]1OC(C)=O (stereo partly specified) | 91.7%
69 | C[N+]1=C(/C=C/c2ccc(O)c3ncccc23)C(C)(C)c2ccccc21 | 59.6%
70 | CC(C)c1cc(C(C)C)c(S(=O)(=O)Oc2ccc(NC(=O)c3ccc(Cl)cc3)cc2)c(C(C)C)c1 | 41.4%
71 | CCOc1c(B(O)O)cccc1-c1nc2ccc3[nH]ncc3c2c2c1CCCC2 | 90.1%
72 | CC1=C([Se]CC(OC(=O)[C@@H](CSSC(C)(C)C)NC(=O)OC(C)(C)C)C(=O)NC(C)(C)C)C(=O)c2ccccc2C1=O (stereo partly specified) | -91.2% (active)
73 | CNC(=O)c1[nH]cc(-c2ccccc2)c1-c1cc(OC)c2c(c1OC)OCO2 | 102%
74 | C=C(C)C1CCC2(C)OC2C1 (stereo unspecified) | 98.2%
75 | CSc1ncccc1C(=O)OCC(=O)Nc1oc(C)c2c(C)n[nH]c(=O)c12 | 107%
76 | Oc1ccc(CCl)c2cccnc12 | 84.8%

Source: PubChem BioAssay (NCI)
